In the supplement of paper PMC6522484:
± gives the standard deviation of the averaged measurements.

Test system: SW480
Test: TCF/Wnt firefly luciferase reporter signal relative to plate median (fraction of plate median); higher = higher Wnt reporter signal
Settings: 5 µM; treatment time 24 h; reporter: 7TFP
Procedure, shortened: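 Normalisation used webcellHTS2 in additive mode without log transformation, scaling each well's luminescence to the plate median. The luminescence was firefly luciferase or CellTiterGlo, read on a Tecan F500 from parallel plates of colorectal cancer cells stably transduced with lentiviral TCF/Wnt firefly luciferase reporters. Those cells had been given library compounds at a final 5 µM for 24 h, and two independent replicates were averaged.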

Structure (SMILES) | TCF/Wnt firefly luciferase reporter signal
Cc1ccc(C(=O)c2ccc(CC(=O)O)n2C)cc1 | 1.06 ± 0.064
CC[C@H]1OC(=O)[C@H](C)[C@@H](O[C@H]2C[C@@](C)(OC)[C@@H](O)[C@H](C)O2)[C@H](C)[C@@H](O[C@@H]2O[C@H](C)C[C@H](N(C)C)[C@H]2O)[C@](C)(O)C[C@@H](C)CN(C)[C@H](C)[C@@H](O)[C@]1(C)O | 1.04 ± 0.12
COc1ccc2ccc(=O)oc2c1 | 0.915 ± 0.12
CCC(=O)O[C@@H]1[C@@H](OC2C(C)/C=C/C(=O)OC(C)C(CO[C@@H]3O[C@H](C)[C@@H](OC(=O)CC)[C@@H](OC)[C@H]3OC)C3OC3/C=C/C(=O)C(C)(O)CC2C)O[C@@H](C)C[C@H]1OC (stereo not given in full) [Chalcomycin B] | 0.972 ± 0.2
Nc1nc2c(ncn2COCCO)c(=O)[nH]1 | 0.973 ± 0.053
CC1(C)CC[C@]2(C)CC[C@]3(C)C(=CC[C@@H]4[C@@]5(C)CC[C@H](O)C(C)(C)[C@@H]5CC[C@]43C)[C@@H]2C1 [beta-AMYRIN] | 0.9235 ± 0.0021
O=C(O)c1ccccc1Nc1ccccc1 | 0.911 ± 0.17
C[C@@H]1O[C@@H](O[C@H]2[C@H](O[C@H]3CC[C@@]4(C)[C@@H](CC[C@]5(C)[C@@H]4CC=C4[C@@H]6CC(C)(C)CC[C@]6(C(=O)O)CC[C@]45C)[C@]3(C)CO)OC[C@H](O)[C@@H]2O)[C@H](O)[C@H](O)[C@H]1O | 1.06 ± 0.064
CC(=O)Nc1ccccc1 | 0.975 ± 0.028
CC(=O)OCC(=O)[C@@]1(O)[C@H](OC(C)=O)C[C@H]2[C@@H]3CCC4=CC(=O)C=C[C@]4(C)[C@@]3(F)[C@@H](O)C[C@@]21C | 0.894 ± 0.069
CC1(C)[C@@H](OC(=O)CCC(=O)O)CC[C@]2(C)[C@H]3C(=O)C=C4[C@@H]5C[C@@](C)(C(=O)O)CC[C@]5(C)CC[C@@]4(C)[C@]3(C)CC[C@@H]12 | 1.01
CCC(C)C(N)=O (stereo not given) [2-Methylbutyramide] | 1.045 ± 0.0071
C=CCSSSCC=C | 0.874 ± 0.013
Cc1cc(O)c(C=O)c2c1C(=O)Oc1c(COC(=O)/C=C/C(=O)O)c(O)c(C(=O)O)c(C)c1O2 | 0.939 ± 0.12
O=C(O)[C@@H](O)[C@H](O)[C@H](O)[C@@H](O)C(=O)O | 1.03 ± 0.028
Nc1nc2c(ncn2[C@H]2C[C@H](O)[C@@H](CO)O2)c(=O)[nH]1 [Desoxyguanosin] | 0.997 ± 0.018
CC(=O)/C=C\[C@@H]1[C@@]2(C)CCCC(C)(C)C2CC[C@@]1(C)O (stereo not given in full) | 0.93 ± 0.11
CC(=O)OCC(=O)[C@@]12OC3(CCCC3)O[C@@H]1C[C@H]1[C@@H]3CCC4=CC(=O)C=C[C@]4(C)[C@@]3(F)[C@@H](O)C[C@@]12C | 0.771 ± 0.28
CC(=O)Oc1cccc(O)c1 | 1.05 ± 0.028
CCCOc1ccccc1-c1nc2[nH]nnc2c(=O)[nH]1 | 0.951 ± 0.084

Structure (SMILES) | TCF/Wnt firefly luciferase reporter signal
CC(=O)Oc1ccc2c(c1C(C)C)CCC1C(C)(C)CCC[C@]21C (stereo not given in full) | 0.962 ± 0.047
CC(=O)NO | 1.075 ± 0.0071
NCCc1c[nH]cn1 | 1.06 ± 0.014
CC#C[C@]1(O)CC[C@H]2[C@@H]3CCC4=CC(=O)CCC4=C3[C@@H](c3ccc(N(C)C)cc3)C[C@@]21C | 1.01 ± 0.063
COc1cc(O)c2c(c1)C(=O)c1cc(C)cc(O)c1C2=O | 1.09 ± 0.057
N=c1ccn2c(n1)O[C@H]1[C@H](O)[C@@H](CO)O[C@H]12 | 1.1
CN1CCN(CCCN2c3ccccc3Sc3ccc(C(F)(F)F)cc32)CC1 | 1.05 ± 0.14
CC(=O)O[C@H]1CC[C@]2(C)[C@H]3CC[C@@]4(C)[C@H](c5ccoc5)OC(=O)[C@H]5O[C@]54[C@]3(C)[C@H](OC(C)=O)C[C@H]2C1(C)C [3beta-ACETOXYDEOXODIHYDROGEDUNIN] | 1.04 ± 0.028
CCCCCCNC(=O)n1cc(F)c(=O)[nH]c1=O | 1.08 ± 0.078
CC12CCC3c4ccc(OCc5ccccc5)cc4CCC3C1C[C@@H](O)[C@@H]2O (stereo not given in full) | 0.993 ± 0.025
CC1CC(OC(=O)C(O)c2ccccc2)CC(C)(C)N1C (stereo not given) | 1.18 ± 0.057
NC(=O)N1c2ccccc2CC(=O)c2ccccc21 | 1.1 ± 0.14
CN1CCN(CC(=O)N2c3ccccc3C(=O)Nc3cccnc32)CC1 | 0.813 ± 0.0099
O.O.O.O.O=C([O-])CC(O)(CC(=O)[O-])C(=O)[O-].[Li+].[Li+].[Li+] | 0.725 ± 0.14
CC1(C)S[C@@H]2[C@H](NC(=O)[C@H](N)c3ccc(O)cc3)C(=O)N2[C@H]1C(=O)O | 1.01
CC(C)c1c(C(=O)Nc2ccccc2)c(-c2ccccc2)c(-c2ccc(F)cc2)n1CC[C@@H](O)C[C@@H](O)CC(=O)O | 0.909 ± 0.013
CCC1(C)OC(=O)N(C)C1=O (stereo not given) | 0.956 ± 0.076
C=C1CC[C@@H]2[C@](C)(CO)[C@H](O)CC[C@@]2(C)[C@@H]1C/C=C1/C(=O)OC[C@H]1O | 0.987 ± 0.033
C=CC[C@@H]1/C=C(\C)C[C@H](C)C[C@H](OC)[C@H]2O[C@@](O)(C(=O)C(=O)N3CCCC[C@H]3C(=O)O[C@H](/C(C)=C/[C@@H]3CC[C@@H](O)[C@H](OC)C3)[C@H](C)[C@@H](O)CC1=O)[C@H](C)C[C@@H]2OC | 0.98 ± 0.0057
COc1cc2c(cc1OC)-c1cc3ccc(OC)c(OC)c3c[n+]1CC2 | 1.01 ± 0.073
